An excerpt weighted towards active compounds, which were near 2.4% of everything screened.
TSG101-PTAP inh: blocks PTAP/TSG101 interaction to inhibit HIV-1 budding; Q99816; Fluorescence polarization, FITC-PTAP peptide / Tsg101 binding; Potency, µM (series often up to 115 µM), for inactives: at the top dose activity change, negative = inhibition, hits mostly inhibitors; 340,000 tested, under 10 active; AID 493005; active = well fitted inhibition curve with a large enough effect in the main read-out, with a control signal flat, not every such curve was filed as active; inconclusive = small, poorly fitted or top-dose-only effect, or effect the other way, or a change in a side signal; inactive = no such curve, though single readings can be large or run the other way; also: % of control where 0% means no effect
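Tsg101 binding domain (10 uM final) was mixed with compound and a FITC-labeled PTAP peptide (50 nM final) in HEPES pH 7.5 buffer with NaCl, Tween 20, EDTA and TCEP; fluorescence polarization was read after 20 min at r.t.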
Rango complex inh: prevents formation of the Rango-importin beta complex; Q14974; Potency, µM (top dose mostly 92.2 µM), for inactives: at the top dose inhibition of complex formation; Rango CFP/YFP FRET sensor + importin beta, 45 min; 0.031% of 340,000 active; AID 540263;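 also: 0% = DMSO wells and 100% = buffer wells lacking importin beta; nearly all actives have a fitted effect of over 15% in size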
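FRET biosensor Rango (snurportin 1 IBB between N-terminal EYFP and C-terminal Cerulean), 50 nM in PBS/1 mM DTT/0.02% Tween-20/0.1% BSA, preincubated 5 min RT with compound; 0.125 microM importin beta added, 45 min RT, CFP/YFP FRET ratio read.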
ClpP mod: qHTS Assay for Activators of ClpP. 1.9% of 340,000 active. Potency, µM (highest dose often 57.5 µM), inactives show at the top dose activity change, negative = active. purified B. subtilis ClpP, FRET peptide cleavage, 20 min. ATP-dependent Clp protease proteolytic subunit (Bacillus subtilis (strain 168)), P80244; active = well fitted falling curve with a large enough effect; inconclusive = small, poorly fitted or top-dose-only effect; inactive = no such curve, though single readings can be large or run the other way; also: the source files actives as falling curves though it sought activators and does not explain the sign; nearly all actives have a fitted effect of over 65% in size
Target sequence (P80244 whole entry, looked up): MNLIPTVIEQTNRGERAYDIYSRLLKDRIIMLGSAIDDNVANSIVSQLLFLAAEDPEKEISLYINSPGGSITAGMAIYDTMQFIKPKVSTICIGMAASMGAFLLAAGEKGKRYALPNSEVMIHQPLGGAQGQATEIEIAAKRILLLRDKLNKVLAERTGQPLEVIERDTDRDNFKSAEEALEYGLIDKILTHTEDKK
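Buffer: 100 mM Tris/HCl pH8, 100 mM KCl, 0.05% low protease BSA, 2.5% glycerol, 0.01% Tween-20. ClpP 10 microg/mL final; 20 min RT; delta FRET normalized to ADEP and DMSO controls.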
Rango dissoc inh: inhibition of RanGTP-driven Rango-importin beta dissociation; O95149+P62826; Biochemical FRET Rango-importin beta, RanGTP-induced dissociation; Potency, µM (doses to about 46.1 µM), for the others: top-dose activity change, negative = inhibition; 0.071% of 340,000 active; also: % of control where 0% means no effect; nearly all actives have a fitted effect of over 45% in size
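Compounds sat 5 min at room temperature with 0.1 uM Rango biosensor plus 0.25 uM importin beta, then FRET pre-read. RanGTP-RCC1 (0.6 uM Ran, 2mM GTP, 0.2 uM RCC1) added for 45 min, and the CFP/YFP post-read measured blocked complex dissociation.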
TDP1 block: blocks human tyrosyl-DNA phosphodiesterase 1 | Q9NUW8 | recombinant TDP1, AlphaScreen DNA substrate cleavage | Potency, µM (titrated, usually from 130 µM), for the others: at the top dose activity change, negative = inhibition, most hits filed as inhibitors | 0.28% of 350,000 active; active = well fitted curve in the direction sought with a large enough effect; inconclusive = small, poorly fitted or top-dose-only effect, or another doubt; inactive = no such curve, though single readings can be large; an effect the other way counts as inactive or inconclusive; also: % is scaled to controls: 0 for no effect and ±100 for the full control effect; nearly all actives have a fitted effect of over 40% in size
Target sequence (Q9NUW8 whole entry, looked up): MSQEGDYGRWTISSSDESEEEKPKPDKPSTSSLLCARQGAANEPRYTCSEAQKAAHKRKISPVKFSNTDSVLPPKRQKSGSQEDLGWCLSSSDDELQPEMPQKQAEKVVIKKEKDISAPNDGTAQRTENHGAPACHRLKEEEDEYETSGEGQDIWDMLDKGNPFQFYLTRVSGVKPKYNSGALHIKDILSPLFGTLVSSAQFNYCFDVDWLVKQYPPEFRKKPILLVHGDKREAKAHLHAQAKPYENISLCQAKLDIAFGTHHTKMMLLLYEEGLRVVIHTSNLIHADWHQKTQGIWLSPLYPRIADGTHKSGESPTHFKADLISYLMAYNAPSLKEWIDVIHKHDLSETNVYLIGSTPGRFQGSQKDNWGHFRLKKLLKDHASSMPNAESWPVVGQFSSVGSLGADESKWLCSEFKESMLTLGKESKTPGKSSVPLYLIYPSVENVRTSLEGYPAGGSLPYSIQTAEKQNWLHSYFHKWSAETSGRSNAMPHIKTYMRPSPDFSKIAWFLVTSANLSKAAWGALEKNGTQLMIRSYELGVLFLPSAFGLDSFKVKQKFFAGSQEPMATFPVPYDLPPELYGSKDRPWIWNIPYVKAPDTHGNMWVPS
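Recombinant human Tdp1 (E. coli-expressed, 1 nM final) preincubated with compounds 15 min at room temperature, then 5'-biotin/3'-phosphotyrosine-FITC DNA substrate (15 nM final) added for 5 min. AlphaScreen beads (10 ug/ml final) added 10 min; cleavage lowers signal.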
ALOX12 inh: blocks human arachidonate 12S-lipoxygenase. P18054. purified 12hLO, xylenol orange hydroperoxide absorbance. Potency, µM (series often up to 108 µM), for inactives: top-dose activity change, negative = inhibition, most hits filed as inhibitors. 1.1% of 580,000 active. AID 1671190; active = well fitted curve in the direction sought with a large enough effect; inconclusive = small, poorly fitted or top-dose-only effect, or another doubt; inactive = no such curve, though single readings can be large; an effect the other way counts as inactive or inconclusive; also: % is scaled to controls: 0 for no effect and ±100 for the full control effect
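Purified human 12hLO at 150 nM in 25 mM Hepes, 0.01% Triton X-100, pH 7.0, preincubated 15 min at room temperature with compound. Reaction started with 40 uM arachidonic acid, 30 min at room temperature. Hydroperoxide measured by Fe-xylenol orange, 573/405 nm absorbance ratio.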
* = called active by the depositor; ? = inconclusive; . = not tested or not shown; [ ] = remark or other dose. Unless noted, calls follow the shape of the full dose curve. Potency is read from the fitted curve at half-maximal effect.

SMILES	TSG101-PTAP inh	Rango complex inh	ClpP mod	Rango dissoc inh	TDP1 block	ALOX12 inh
CCN(CC)c1ccc(/C=N/NC(=O)Cc2cccs2)c(O)c1	4%	?	28µM*	?	3%	-3%
CCCCCCn1c(NCc2ccccc2)nc2c1c(=O)[nH]c(=O)n2C	.	.	.	.	.	35%
CCC(=O)N1N=C(c2cccs2)CC1c1ccco1 (stereo unspecified)	0%	0%	.	-8%	-1%	5%
Cc1cccc2sc(NC(=O)C3CCN(S(=O)(=O)c4cc([N+](=O)[O-])ccc4Cl)CC3)nc12	-2%	-2%	-4%	14%	-3%	40µM*
CO/N=C(/C(=O)NC1C(=O)N2C(C(=O)O)=C(COC(N)=O)CSC12)c1ccco1 (stereo unspecified)	.	.	.	.	22µM*	.
COc1ccc2[nH]c(CO)cc2c1	.	.	.	.	.	25µM*
O=C(COC(=O)/C=C/c1ccco1)NCCc1ccccc1	0%	1%	1%	0%	28µM*	1%
CCOc1ccc2[nH]c(=O)c(CN(CCc3ccccc3)C(=O)N3CCOCC3)cc2c1	0%	0%	3%	0%	6%	-9%
O=C(NCC1CCCO1)c1ccc2c(c1)CC(=O)N2Cc1ccccc1 (stereo unspecified)	.	.	.	.	.	44%
O=C(O)c1ccnc(-c2ccnc(NCC(O)c3ccccc3Cl)n2)c1 (stereo unspecified)	.	.	.	.	.	29%
O=C(COc1ccccc1)N1CCCC(c2noc(COc3ccccc3F)n2)C1 (stereo unspecified)	.	.	.	.	.	34%
CO[C@H]1C(=O)N(C2CCN(S(=O)(=O)c3ccc4c(c3)CCC4)CC2)[C@H]1c1ccncc1	.	.	.	.	.	44%
COc1cc(/C=N/N(C)c2ccccc2)cc(Cl)c1O	1%	-1%	-2%	-3%	0%	16µM*
COc1ccccc1CNC(=O)Cn1c(-c2cccs2)cc2cc(F)ccc21	.	.	32µM*	.	5%	-19%
CCCCc1c(C)nc2ccc(OC)cc2c1SCCC(=O)O	-7%	4%	.	-21%	-10%	45µM*
O=C1CC(c2cc(Cl)ccc2F)c2c(n3c(nc4ccccc43)[nH]c2=O)N1 (stereo unspecified)	.	.	.	.	.	7%
Cc1nn(C)c(C)c1CN(C)C(=O)Cn1nc(C(F)(F)F)c(Cl)c1C	.	.	.	.	.	15%
Cc1ccc(S(=O)(=O)N2CCN(C(=O)c3cc4cc(C)ccc4nc3C)CC2)cc1	.	.	.	.	.	40µM*
COc1ccc(N2CCN(CCCNC(=O)CCCn3c(=O)[nH]c4ccsc4c3=O)CC2)cc1	-4%	6%	-7%	-1%	7%	0%
O=C(Cc1cccn1-c1ccc(F)cc1)NCc1ccc(N2CCOCC2)cc1	.	.	.	.	.	-1%
COC(=O)C(C)NC(=S)N1CCN(c2c(F)cc3c(=O)c(C(=O)O)cn(C4CC4)c3c2OC)CC1C (stereo unspecified)	-3%	-1%	4%	-16%	8%	8.9µM*
C#CCOc1ccc(C2C(C#N)=C(N)Oc3cc(O)ccc32)cc1 (stereo unspecified)	-2%	?	-25%	?	.	28µM*
O=C(N/N=C/c1ccc(-c2ccccc2)cc1)c1ccc(Br)s1	.	.	.	.	.	-76%
COc1cccc(-c2nc(SCC(=O)Nc3ccc4c(c3)OCCO4)c(-c3ccc(C)cc3)[nH]2)c1	.	.	28µM*	.	8%	0%
O=C(Nc1nc2ccccc2s1)c1cc(-c2ccccc2)nn1-c1ccccc1	0%	2%	28µM*	7%	3%	2%
SMILES	TSG101-PTAP inh	Rango complex inh	ClpP mod	Rango dissoc inh	TDP1 block	ALOX12 inh
CCN1/C(=C/c2ccc3ccccc3[n+]2CC)C=Cc2ccccc21	?	?	3%	-8%	5%	?
Cn1cnc2ccc(Nc3cccc(F)c3)nc2c1=O	.	.	.	.	.	11%[176 µM]
CCOc1cccc2cc(-c3nc(-c4cc(OC)c(OC)c(OC)c4)no3)c(=O)oc12	.	.	.	.	.	4%
COc1ccccc1CNC(=O)c1nn(-c2ccccc2)c(=O)cc1OC	.	.	.	.	.	19%
CCn1c(CN2c3ccccc3Sc3ccccc32)n[nH]c1=S	-2%	1%	.	0%	9%	8.9µM*
CCN(CC)CCn1c2ccccc2c2nc3ccccc3nc21	-4%	1%	0%	-12%	.	?
COc1ccccc1CNC(=O)CSCc1nc(-c2ccc(OC)c(OC)c2)oc1C	.	.	?	.	-1%	1%
CCOCCCn1c(SCC(=O)Nc2oc(C)c3c(C)n[nH]c(=O)c23)nnc1-c1ccncc1	-3%	1%	.	10%	.	-11%
COc1ccc(-c2nn(-c3ccccc3)cc2/C=N/NC(=O)c2cccc(S(=O)(=O)Nc3ccccc3OC)c2)cc1	-3%	-2%	18µM*	21%	8%	-20%
N#Cc1ccc2ccn(CC(=O)NCc3ccccc3)c2c1	-11%	1%	25µM*	-4%	-2%	2%
Cc1cc(SCC(=O)c2ccc(Cl)cc2)nc(=O)[nH]1	1%	-5%	0%	2%	4%	20µM*
CCOC(=O)c1c(-c2cccs2)csc1N	-6%	-2%	.	-7%	6%	45µM*
O=c1cc(/C=C/c2ccccc2)oc2c1ccc1ccccc12	-2%	-3%	28µM*	-4%	0%	0%
Cc1c(CC(=O)NCCc2ccccc2)c(=O)oc2c(C)c3occ(C(C)(C)C)c3cc12	.	.	32µM*	.	-2%	0%
COc1ccc(-c2cc(-c3ccccc3)c(C#N)c(SCC(=O)Nc3ncc(C)s3)n2)cc1	0%	?	7.9µM*	-11%	0%	-14%
COc1cc2cc(C(c3nnnn3C3CCCC3)N3CCCCC3)c(=O)[nH]c2cc1OC (stereo unspecified)	-7%	5%	22µM*	7%	-2%	7%
COC(=O)Nc1cc(C(=O)OC)ccc1C(=O)OC	.	.	.	.	.	0%
Cc1ccc(C)c(N/C(N)=N/c2nc(C)cc(C)n2)c1	1%	-3%	32µM*	0%	4%	-3%
O=C(CSc1ccccc1C(=O)O)Nc1ccc2c(c1)OCO2	-6%	-3%	-3%	6%	2%	?
O=C(c1ccc2nc3ccc(Cl)cc3c(=O)n2c1)N1CCOCC1	.	0%	16µM*	-4%	0%	-24%
Cc1ccc(C(=O)NC[C@H]2O[C@@H](CC(=O)NCCN3CCOCC3)[C@H](O)[C@@H]2O)cc1	.	.	.	.	.	47%[176 µM]
O=C(c1ccccc1)N1CCC(Cc2noc(C3CC3)n2)C1 (stereo unspecified)	.	.	.	.	.	56%
Cc1[nH]c2c(ccc3ccccc32)c1C	.	.	.	.	.	16µM*
COc1ccccc1C(=O)NNC(=O)C1CC=CCC1 (stereo unspecified)	-6%	3%	.	4%	35µM*	0%
CCOC(=O)c1c(O)c2ccccc2n(C)c1=O	-5%	-7%	.	-1%	-1%	-18%
O=C(c1ccco1)N1CCN(C(=O)c2ccc(-c3ccc([N+](=O)[O-])cc3)o2)CC1	-4%	-2%	1%	8%	35µM*	?
